Test results from the supplement of paper PMC6555819.

Tests used:
Assay in all cases: PBM binding z-score (relative to random genomic background probes); higher = stronger binding; sequences stand for … in GC…GCGATTGACAGCGTAGAATGAAGG
[1] = test system: FXR:RXRa (NR concentration 270 nM, RXRa partner concentration 90 nM)
In short: (§1)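 The probes on custom Agilent 4×180K protein-binding microarrays were double-stranded, with 34-nt variable regions bearing direct-repeat seeds, single-nucleotide variants, half-site ablations and random human genomic background sequences. Incubation lasted 1 h with ligand-free nuclear receptor dimers in PBS pH 7.4, 2% milk, 0.02% Triton X-100, 1 mM DTT, 0.2 mg/mL BSA and 0.4 mg/ml salmon testes DNA. Antibodies against each partner (one per run) detected bound dimers, and fluorescence scans were regression-normalized. Binding z-scores take the random background probes as reference.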

[2] = test system: LXRa:RXRa (NR concentration 270 nM, RXRa partner concentration 90 nM)
In short: as §1

[3] = test system: LXRa homodimer (NR concentration 270 nM)
In short: as §1

[4] = test system: LXRb:RXRa (NR concentration 270 nM, RXRa partner concentration 90 nM)
In short: as §1

[5] = test system: LXRb homodimer (NR concentration 270 nM)
In short: as §1

[6] = test system: PPARa:RXRa (NR concentration 270 nM, RXRa partner concentration 90 nM)
In short: as §1

[7] = test system: PPARg:RXRa (NR concentration 180 nM, RXRa partner concentration 90 nM)
In short: as §1

[8] = test system: PPARg:RXRa 270nM:90nM, anti-RXR (NR concentration 270 nM, RXRa partner concentration 90 nM)
In short: as §1

[9] = test system: PPARg:RXRa 30nM:10nM, anti-RXR (NR concentration 30 nM, RXRa partner concentration 10 nM)
In short: as §1

[10] = test system: PPARg:RXRa 90nM:30nM, anti-RXR (NR concentration 90 nM, RXRa partner concentration 30 nM)
In short: as §1

[11] = test system: PPARg:RXRa DBDmut IVT, anti-RXR (DBD mutation: RXRa K156A/R161A, NR concentration 270 nM, RXRa partner concentration 90 nM)
In short: as §1

[12] = test system: PPARg:RXRa IVT, anti-PPARg (NR concentration 270 nM, RXRa partner concentration 90 nM)
In short: as §1

[13] = test system: PPARg DBDmut:RXRa IVT, anti-PPARg (DBD mutation: PPARg1 K132A/R137A, NR concentration 270 nM, RXRa partner concentration 90 nM)
In short: as §1

[14] = test system: PPARg DBDmut IVT, anti-PPARg (DBD mutation: PPARg1 K132A/R137A, NR concentration 270 nM)
In short: as §1

[15] = test system: PPARg homodimer (NR concentration 180 nM)
In short: as §1

[16] = test system: PXR:RXRa (NR concentration 270 nM, RXRa partner concentration 90 nM)
In short: as §1

[17] = test system: PXR homodimer (NR concentration 270 nM)
In short: as §1

[18] = test system: RARa:RXR (NR concentration 270 nM, RXRa partner concentration 90 nM)
In short: as §1

[19] = test system: RARa homodimer (NR concentration 270 nM)
In short: as §1

[20] = test system: RARb:RXRa (NR concentration 270 nM, RXRa partner concentration 90 nM)
In short: as §1

Sequence | PBM binding z-score [1] | PBM binding z-score [2] | PBM binding z-score [3] | PBM binding z-score [4] | PBM binding z-score [5] | PBM binding z-score [6] | PBM binding z-score [7] | PBM binding z-score [8] | PBM binding z-score [9] | PBM binding z-score [10] | PBM binding z-score [11] | PBM binding z-score [12] | PBM binding z-score [13] | PBM binding z-score [14] | PBM binding z-score [15] | PBM binding z-score [16] | PBM binding z-score [17] | PBM binding z-score [18] | PBM binding z-score [19] | PBM binding z-score [20]
GCTACTAGTTGAAAGGGCAACCGAATGATTCTCG | 0.0739 | 0.67 | -0.0669 | 0.754 | -0.373 | 2.62 | 3.76 | 5.17 | 3.07 | 5.08 | 0.65 | 1.33 | 0.246 | -0.547 | 0.922 | 0.637 | -0.0671 | 1.32 | -0.371 | 1.95
CGAACTAGGTCATGGACAGGACAGTGAATAGTAA | 3.85 | 2.37 | -0.0954 | 1.81 | -0.546 | 4.79 | 8.05 | 6.56 | 4.17 | 6.19 | 8.1 | 8.31 | 3.01 | 0.998 | 1.68 | 1.65 | -0.17 | 2.55 | 0.249 | 3.88
GATACAGGGTCAAGGCCAGCGTACGCGTATTGAT | 6.93 | 4.12 | 0.203 | 3.86 | -0.187 | 5.63 | 5.9 | 5.32 | 2.19 | 4.12 | 2.09 | 3.85 | 0.49 | -0.316 | 2.29 | 3.48 | 0.372 | 4.36 | 1.03 | 4.52
TAGCCTAGGTCCGATCGGGCCAGTATACGCTATA | -1.62 | -1.4 | -0.978 | -1.3 | -1.45 | -0.907 | -0.184 | -1.28 | -1.09 | -1.31 | -1.07 | -0.553 | -0.601 | -1.51 | -1.58 | -1.01 | -1.16 | -1.17 | -1.53 | -1
ATCTCTAGGTAAAGATAGTTCACTGAATGCAAAT | 0.402 | 4.91 | 1.11 | 1.37 | 0.641 | 1.26 | 0.98 | 0.827 | 0.387 | 0.797 | 2.05 | 1.64 | 0.743 | 0.839 | 1.04 | 1.81 | 0.848 | 1.12 | 0.837 | 1.26
ATCTCTAGGTAAGGCTCAGTTCAGTGAAGAACGC | 0.198 | 0.107 | 0.412 | 0.0703 | 0.35 | 0.125 | 0.0741 | 0.513 | 0.188 | 0.48 | 1.94 | 1.3 | 0.628 | 1.33 | 0.996 | 0.855 | 1.22 | 0.496 | 0.033 | 0.228
AATACAGGGTCATCGTAGGCCAGAGGACGCACAG | 7.28 | 6.5 | 2.24 | 4.6 | 1.25 | 5.96 | 6.68 | 6.34 | 3.12 | 4.94 | 2.45 | 4.1 | 1.52 | 0.83 | 2 | 4.85 | 0.696 | 4.98 | 0.699 | 4.41
GATACAGGGTCAAAGCCAGAGTACGCGTATTGAT | 7.15 | 4.59 | 0.214 | 3.97 | 0.158 | 5.59 | 5.42 | 5.39 | 2.26 | 4.25 | 2.68 | 3.63 | 1.47 | 0.035 | 2.25 | 3.75 | 0.314 | 4.76 | 0.583 | 4.03
CCGACTGGGGCAGGGTTACCATAACGCACAGCCA | 0.198 | 0.487 | -0.443 | 0.866 | -0.609 | 1.41 | 1.77 | 1.98 | 0.254 | 1.44 | 1.51 | 2.47 | -0.73 | -1.24 | 0.145 | 0.395 | -0.445 | 0.895 | -0.407 | 0.803
AGAACGAGGGCACGCTGAGTTCATAGCAGAGTAG | 2.2 | 3.15 | 1.02 | 1.45 | -0.593 | 3.12 | 2.52 | 2.43 | 0.373 | 1.47 | 3.84 | 3.89 | 0.826 | -0.0454 | 1.16 | 5.94 | 10.4 | 2.94 | -0.449 | 3.2
ACTATTAGTTGAGACAAGGGCAACCGATAGGTTG | 0.264 | -0.00254 | -0.143 | -0.136 | 0.202 | 0.0106 | 0.795 | 0.412 | 0.214 | 0.411 | -0.102 | 0.38 | 0.684 | 0.362 | 1.21 | 0.594 | 0.47 | 0.553 | 0.821 | 1.17
